Screening results from PubChem BioAssay.
Sampled rows, rich in hits. Any-hit rate of the full collection: about 7.3%.
Rab9 promoter act: activators of Rab9 promoter. Huh7 Rab9 promoter-luciferase reporter, luminescence, 24 h. Potency, µM (doses to about 9.22 µM), without a hit: at the highest dose activation, negative = inhibition, actives largely listed as activators. hit rate 2.8% among 320,000. AID 485297; also: % of control where 0% means no effect; nearly all actives have a fitted effect of over 60% in size
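Steps: seed 1500 Huh7 Rab9-luc cells per well, rest 2 h at 37 °C; add compound in DMSO; incubate 24 h; add luciferase reagent, 10 min ambient; read luminescence.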
SMN2 splice up: enhancers of SMN2 splice variant expression; AID 1458; Potency, µM (top dose mostly 46.1 µM), inactives show top-dose activity change, positive = activation, actives largely listed as activators; HEK293 SMN2-luciferase splicing reporter, luminescence, 30-36 h; hit rate 2.8% among 210,000; also: % of control where 0% means no effect; nearly all actives have a fitted effect of over 55% in size
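HEK293 cells carry an SMN2 […]–luciferase reporter in which exon 7 inclusion puts luciferase in frame. Cells were plated 10-12 h before compound addition, then incubated 30-36 h at 37C. ONE-Glo luminescence was read; sodium butyrate at 4.5 mM final served as control.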
FLuc modulator: counter-screen for miR-21 project: firefly luciferase inhibitors or activators | P08659 | AID 588342 | Potency, µM (top dose mostly 57.5 µM), for the others: at the top dose activity change, negative = inhibition, usual class: inhibitors | hit rate 6.9% among 360,000 | purified FLuc, Km substrates, luminescence inhibition;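 also: plate controls were vehicle for no effect and reference inhibitor for full effect; nearly all actives have a fitted effect of over 55% in size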
Target sequence (P08659 whole entry, looked up): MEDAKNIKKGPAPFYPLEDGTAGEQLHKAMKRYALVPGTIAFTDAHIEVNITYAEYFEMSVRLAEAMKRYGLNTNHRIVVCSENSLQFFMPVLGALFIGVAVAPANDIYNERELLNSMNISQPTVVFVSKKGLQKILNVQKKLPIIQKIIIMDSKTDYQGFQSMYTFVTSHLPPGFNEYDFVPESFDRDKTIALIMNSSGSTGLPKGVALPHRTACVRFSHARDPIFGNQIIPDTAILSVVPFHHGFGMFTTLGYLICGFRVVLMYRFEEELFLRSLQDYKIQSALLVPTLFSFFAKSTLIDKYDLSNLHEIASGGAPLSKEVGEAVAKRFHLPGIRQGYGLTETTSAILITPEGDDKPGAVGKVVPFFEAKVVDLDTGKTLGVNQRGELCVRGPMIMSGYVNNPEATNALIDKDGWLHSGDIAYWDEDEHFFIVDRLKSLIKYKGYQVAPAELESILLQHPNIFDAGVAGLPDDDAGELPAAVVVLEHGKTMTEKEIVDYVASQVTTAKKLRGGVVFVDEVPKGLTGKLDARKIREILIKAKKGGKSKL
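Biochemical qHTS of compounds, final roughly 60 µM downward over six points, against 10 nM purified firefly luciferase using Km concentrations of substrates (10 uM D-luciferin, 10 uM ATP) in Tris acetate pH 7.5 buffer; luminescence output.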
Luc counter: blocks Kinase-Glo luciferase, a counter-screen artifact; Potency, µM (titrated, usually from 38.3 µM), for inactives: at the highest dose activity change, negative = inhibition, usual class: inhibitors; hit rate 0.28% among 200,000; AID 1379; Kinase-Glo luciferase, ATP luminescence, 8 min; also: % is scaled to controls: 0 for no effect and ±100 for the full control effect; nearly all actives have a fitted effect of over 60% in size
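Recombinant Kinase-Glo luciferase, 10 uM ATP (linear range), luciferin; imidazole pH 7.2 / KCl / MgCl2 / Tween / BSA buffer; 8 min RT; luminescence.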
NPC1 promoter act: activates the NPC1 promoter; Potency, µM (series often up to 9.22 µM), inactives show at the highest dose activation, actives largely listed as activators; AID 485313; Huh7 NPC1 promoter luciferase reporter, 24 h; hit rate 2.4% among 320,000; also: % of control where 0% means no effect; nearly all actives have a fitted effect of over 60% in size
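Cells: Huh7 expressing luciferase under the NPC1 promoter, 1500/well. Seeded 2 h, compound added, incubated 24 h at 37 °C. Luciferase reagent, 10 min ambient, then luminescence.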
ELG1 genotoxic: genotoxicity induction in ELG1-luciferase HEK293T cells; hit rate 1.3% among 330,000; HEK293T ELG1-luciferase reporter, luminescence, 16 h; Potency, µM (titrated, usually from 46 µM), for inactives: at the highest dose activity change, positive = activation, hits mostly activators; also: % of control where 0% means no effect; nearly all actives have a fitted effect of over 60% in size
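Reporter readout depends on ELG1 protein level, which increases with genetic stress. After 16 hr compound exposure at 37 °C, luciferase activity was quantified using ONE-Glo.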
* = called active by the depositor; ? = inconclusive; . = no result given; [ ] = another dose, or the depositor's remark. Calls follow the shape of the dose curve; as a rule, active = well fitted curve in the direction sought with a large enough effect; inconclusive = small, poorly fitted or top-dose-only effect, or another doubt; inactive = no such curve, though single readings can be large; an effect the other way counts as inactive or inconclusive. Potency is read from the fitted curve at half-maximal effect.

SMILES	Rab9 promoter act	SMN2 splice up	FLuc modulator	Luc counter	NPC1 promoter act	ELG1 genotoxic
O=C(NC1CCCCCCC1)c1ccc2c(c1)OCO2	0.4µM*	5µM*	3µM*	-9%	0.79µM*	2.1µM*
CCOC(=O)C1(CCc2ccccc2)CCN(C(=O)Cc2nonc2C)CC1	?	3%	19µM*	2%	-1%	12%
O=C(CSC1=NCCS1)Nc1nc2c(s1)CCCC2	?	30%	17µM*	-2%	?	8%
COc1ccc(OC)c(NC(=O)Nc2ccc3c(c2)OCO3)c1	8%	.	27µM*	.	4%	0%
CCn1c(CC2C(=O)N(C)c3ccccc32)nc2ccccc2c1=O (configuration not stated)	.	4%	0%	.	.	.
Cc1ccnc(NC(=O)c2cc3ccccc3oc2=O)c1	1.1µM*	11µM*	0.85µM*	11µM*	1.6µM*	?
CCOc1ccc(/C=C2\NC(=S)NC2=O)cc1	-7%	.	17µM*	.	-1%	0%
COc1ccc(-n2cc(CNCc3cccnc3)c(-c3cccc(F)c3)n2)cc1	-4%	.	9.5µM*	1%	1%	-6%
O=C(CN1C(=O)c2ccccc2S1(=O)=O)N1CCOCC1	3%	?	-2%	2%	9%	11%
O=C(CCC1N=C2c3ccccc3N=C(SCc3ccccc3Cl)N2C1=O)NCCc1ccccc1 (configuration not stated)	.	.	-1%	.	.	.
CC(=O)c1ccc(NC(=O)CSc2nc(N)c3cc4c(nc3n2)CCCC4)cc1	?	25µM*	1.3µM*	?	?	16%
CCOC(=O)C1CCN(C(=O)Cn2ncc3c4ccccc4n(Cc4ccc(F)cc4)c3c2=O)CC1	.	-25%	-4%	.	.	.
O=C(Nc1sc2c(c1C(=O)O)CCCCC2)c1ccco1	?	11µM*	4.3µM*	-1%	2.8µM*	?
CCOc1ccc(NC(=O)Cn2cnc3sc(C)c(S(=O)(=O)N4CCN(c5ccccc5OC)CC4)c3c2=O)cc1	.	6%	5%	.	.	.
CCCCN(C)CC(O)Cn1cc(/C=C/C(=O)c2ccc(OCC)cc2)c2ccccc21 (configuration not stated)	-4%	-83%	17µM*	.	-1%	0%
Cc1ccc(CNC(=O)C2CCN(c3nc4ccc(C)cc4[nH]3)CC2)cc1	.	.	-11%	.	.	.
CC1(C)CC(=O)c2sc(NC(=O)C(C)(C)C)nc2C1	2.8µM*	.	?	5%	?	?
O=C(COC(=O)c1ccccc1-n1cnnn1)c1ccc(F)cc1	-3%	.	6µM*	.	6%	?
Cc1cc(C(=O)NNS(=O)(=O)c2cc(C(=O)O)ccc2Cl)c(C)n1-c1ccccc1	-7%	.	24µM*	.	-2%	0%
COc1cc(C(=O)Nc2nc3ccccc3[nH]2)ccc1OC(F)F	2.8µM*	.	11µM*	.	1.4µM*	?
COc1cccc(NC(=O)CN(C)C(=O)c2csc3c2CCCC3)c1	10%	.	10%	.	1%	-3%
CCn1c(-c2ccc(F)cc2)cnc1SCC(=O)N1CCc2ccccc21	-1%	27%	?	2%	-2%	13%
N#Cc1ccsc1NC(=O)COC(=O)c1ccc2ccccc2c1	0.45µM*	?	11µM*	0%	?	?
CCc1ccc(C(=O)c2cn(CC(=O)Nc3ccc4c(c3)OCO4)c3ccc(CC)cc3c2=O)cc1	.	9%	-2%	.	.	.
Cc1ccc(S(=O)(=O)NCC(c2ccc(N(C)C)cc2)N2CCc3ccccc32)cc1C (configuration not stated)	.	.	1%	.	.	.
COc1ccc(NS(=O)(=O)c2cc3[nH]c(=O)c(=O)[nH]c3cc2C)cc1Cl	.	.	-11%	.	.	.
CCc1ccc(NC(=S)N2CCCC(C(F)(F)F)C2)cc1 (configuration not stated)	2%	-12%	15µM*	7%	1%	4%
